Active and inactive are the calls of the source. The calls were made as follows: active = hit-call score of the fitted dose curve at least 0.9, where 1 is the maximum; inactive = score below 0.9.
Legend:
[1] = ATG_NFI_CIS: Attagene CIS-FACTORIAL HepG2 Assay for human Nuclear Factor I (NFI) (AID 2282989); details: HepG2 cis-regulatory reporter, NFI response element transcription; actives raise or lower the signal
Procedure, shortened: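 Multiplexed cis-reporter system in human HepG2 cells reports native TF activity as reporter mRNA induction 24 h post-dose. Fragments labelled with 6-FAM, HpaI-digested and resolved by capillary electrophoresis; activity fitted both directions versus DMSO.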

[2] = biological target: Myc proto-oncogene protein (Homo sapiens) (UniProt P01106); assay: ATG_Myc_CIS: Attagene CIS-FACTORIAL HepG2 Assay for human Myelocytomatosis (Myc) Proto-Oncogene Transcription Factor (AID 2282990); details: HepG2, Attagene cis-reporter transcription factor activity; actives raise or lower the signal
Procedure, shortened: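 Cells of the HepG2 human liver line bear multiple cis-driven reporter transcription units. Reporter mRNA after 24 h exposure is reverse-transcribed, amplified, labelled and resolved by capillary electrophoresis, with gain- or loss-of-signal fitting relative to DMSO.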

[3] = ATG_NRF2_ARE_CIS: Attagene CIS-FACTORIAL HepG2 Assay for human Nuclear Factor Erythroid 2 Related Factor 2 (NFR2) response to Antioxidant Response Elements (ARE) (AID 2282992); details: HepG2 Attagene ARE/NRF2 reporter, transcription factor activity; actives raise or lower the signal;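 as to AC50: reporter mRNA level measured by RT-PCR and capillary electrophoresis fluorescence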
Procedure, shortened: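 HepG2 cells transiently transfected with multiplexed cis-regulated reporter transcription units measure endogenous transcription factor activity. Reporter mRNA at 24 h is quantified by RT-PCR, fluorescent labelling and capillary electrophoresis, with bidirectional fitting relative to DMSO.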

[4] = ATG_Oct_MLP_CIS: Attagene CIS-FACTORIAL HepG2 Assay for human Octamer-Binding Transcription Factor (Oct) (AID 2282993); details: HepG2 Attagene cis-factorial Oct reporter, mRNA; actives raise or lower the signal
Procedure, shortened: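 After 24 h compound exposure, transfected HepG2 cells were lysed for total RNA; reporter-specific cDNA was PCR-amplified, fluorescently labelled and sized by capillary electrophoresis. Bidirectional curve fitting used DMSO as baseline.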

[5] = biological target: Cellular tumor antigen p53 (Homo sapiens) (UniProt P04637); assay: ATG_p53_CIS: Attagene CIS-FACTORIAL HepG2 Assay for human p53 Transcription Factor (AID 2282994); details: HepG2 p53 cis-element reporter, Attagene mRNA; actives raise or lower the signal
Procedure, shortened: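 HepG2 cells transiently transfected with multiplexed cis-regulated reporter transcription units read endogenous TF activity. After 24 h compound exposure, reporter mRNA was quantified by RT-PCR, fluorescent labelling, HpaI digestion and capillary electrophoresis; bidirectional fits versus DMSO baseline.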

Measured: AC50

Chain of Cellular tumor antigen p53 (Homo sapiens) (P04637 whole entry, looked up): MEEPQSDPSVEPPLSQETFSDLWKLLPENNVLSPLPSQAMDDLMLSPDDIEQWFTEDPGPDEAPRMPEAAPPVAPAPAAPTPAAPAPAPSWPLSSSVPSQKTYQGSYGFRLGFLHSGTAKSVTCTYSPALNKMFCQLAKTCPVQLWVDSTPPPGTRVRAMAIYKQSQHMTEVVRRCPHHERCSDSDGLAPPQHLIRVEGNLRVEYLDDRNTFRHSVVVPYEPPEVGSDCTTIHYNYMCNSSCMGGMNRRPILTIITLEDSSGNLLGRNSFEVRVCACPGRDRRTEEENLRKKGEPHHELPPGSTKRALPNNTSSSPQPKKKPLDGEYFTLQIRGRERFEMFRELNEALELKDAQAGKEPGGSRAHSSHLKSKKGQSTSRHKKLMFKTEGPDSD
Chain of Myc proto-oncogene protein (Homo sapiens) (P01106 whole entry, looked up): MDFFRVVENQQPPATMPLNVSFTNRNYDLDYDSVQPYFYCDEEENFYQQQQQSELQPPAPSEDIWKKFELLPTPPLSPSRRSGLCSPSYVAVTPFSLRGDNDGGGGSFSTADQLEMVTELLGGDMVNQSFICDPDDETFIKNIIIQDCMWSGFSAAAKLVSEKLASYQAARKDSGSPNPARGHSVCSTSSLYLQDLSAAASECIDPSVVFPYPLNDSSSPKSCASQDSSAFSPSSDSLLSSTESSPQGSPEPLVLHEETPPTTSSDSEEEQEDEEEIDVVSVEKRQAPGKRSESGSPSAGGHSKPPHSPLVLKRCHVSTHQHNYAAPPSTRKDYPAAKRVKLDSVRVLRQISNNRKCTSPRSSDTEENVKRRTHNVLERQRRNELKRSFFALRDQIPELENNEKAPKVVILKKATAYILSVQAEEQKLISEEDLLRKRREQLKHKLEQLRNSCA

O=C1CCCCCN1SSN1CCCCCC1=O
active: [1] 153 µM | [3] 42.9 µM
inactive: all other assays above

CCCCCCC(O)CO (centres undefined)
inactive: all assays above

CC1=NN(c2cc(S(=O)(=O)O)ccc2Cl)C(=O)C1N=Nc1ccccc1 (centres undefined)
inactive: all assays above

COc1ccc([C@@H]2CC(=O)c3c(O)cc(O[C@@H]4O[C@H](CO[C@@H]5O[C@@H](C)[C@H](O)[C@@H](O)[C@H]5O)[C@@H](O)[C@H](O)[C@H]4O)cc3O2)cc1OC
inactive: all assays above

C=C(C)C(=O)OCCOc1ccccc1
inactive: [1] | [2] | [4]
active: [3] 67.1 µM

Cc1ccc(N/N=c2\c(=O)cc/c(=N/Nc3ccc(S(=O)(=O)O)cc3)c2=O)c(C)c1
inactive: all assays above

CCC(C)(C)C1CCCCC1OC(C)=O (centres undefined)
active: [3] 134 µM
inactive: all other assays above

CNC(=S)NN
inactive: all assays above

O=S1(=O)OC(c2ccc(O)cc2)(c2ccc(O)cc2)c2ccccc21
not listed: [5]
inactive: all other assays above

Nc1nc2ccccc2[nH]1
inactive: all assays above

CCCCCCCC/C=C\CCCCCCCC(=O)O
active: [3] 100 µM
inactive: all other assays above

CC(C)c1ccc2c(C(C)C)cc(C(C)C)c(S(=O)(=O)O)c2c1
active: [3] 25.9 µM
inactive: all other assays above

O=S(=O)(O)CC(O)CCl (centres undefined)
active: [3] 30 µM
inactive: all other assays above

CCCCCC/C=C/C=O
inactive: [1] | [2] | [4]
active: [3] 47.7 µM

Cc1cccc(OCCOc2cccc(C)c2)c1
active: [3] 26.7 µM
inactive: all other assays above

Cc1c(C)c([N+](=O)[O-])c(C(C)(C)C)c([N+](=O)[O-])c1C
inactive: all assays above

O=C(c1ccccc1)c1ccc(O)c(O)c1O
active: [3] 61.6 µM
inactive: all other assays above

CC(=O)OCC(C)OC(C)=O (centres undefined)
inactive: all assays above

Cc1ccc(C(C)c2ccc(C)c(C)c2)cc1C
active: [3] 37.5 µM | [4] 147 µM | [5] 41.9 µM
inactive: [1] | [2]

Cc1cccc(N)n1
inactive: all assays above

C1CN(SSN2CCOCC2)CCO1
active: [3] 18.8 µM
inactive: all other assays above

O=C(O)CCCCCCCCCC(=O)O
inactive: all assays above

CCCCCc1ccc(Cl)cc1
active: [3] 120 µM
inactive: all other assays above

COc1c2ccoc2cc2oc(=O)ccc12
inactive: all assays above

C[Si](C)(C)O[Si](O)(O)O
not listed: [5]
inactive: all other assays above

CCCCCCCC[N+](C)(CCCCCCCC)CCCCCCCC
inactive: [1] | [2] | [4]
active: [3] 1.59 µM

OCCNCc1ccccc1
inactive: all assays above

CC1=NC(C)OC1C (centres undefined)
active: [3] 42.5 µM | [5] 167 µM
inactive: all other assays above

Cc1ccc(C(C)(C)C)cc1
inactive: all assays above

CC1=CC[C@H](C(C)C)C=C1
active: [3] 27.7 µM
inactive: all other assays above

CC/C=C\C/C=C\C/C=C\CCCCCCCC(=O)O
inactive: [1] | [2] | [4]
active: [3] 48.2 µM

CCCCCCOC(=O)C(C)CC (centres undefined)
inactive: all assays above

C1=Cc2ccccc2C1
active: [3] 19.8 µM
inactive: all other assays above

c1ccc(CNCc2ccccc2)cc1
inactive: all assays above

CCOC(=O)Cc1cccc2ccccc12
inactive: all assays above

NNC(=O)c1cccc(C(=O)NN)c1
inactive: all assays above

CCCCCCCCO[C@@H]1O[C@H](CO)[C@@H](O)[C@H](O)[C@H]1O
inactive: all assays above

CCN(CC#N)c1cccc(C)c1
inactive: all assays above

Reference: PubChem BioAssay (EPA / NIEHS)
